Screening data (PubChem)
This is a sample that favours compounds with a hit; in the whole collection about 8.1% have one here.
NOMO-1 viab = NOMO-1 AML cell viability reduction, primary screen, STK33 inhibitor project, CellTiter-Glo luminescence; NOMO-1 AML viability, 72 h; inhibition, % (concentration not given with the values); 37,000 tested, 7.5% active; AID 2330, 2010; in the data active = inhibition above about 80%; inconclusive = no clear call, values can overlap the other calls
MITF inhib = inhibitors of MITF, primary screen, MITF inhibitor project, cell-based, luminescence | inhibition, % (test concentration not listed) | AID 2240, 2010 | 37,000 tested, 0.28% active | TRPM1 promoter luciferase, 24 h; in the data active = inhibition above about 85%; inconclusive = no clear call, values can overlap the other calls; inactive = below about 68%;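 also: human melanocyte line stably carrying TRPM1 promoter luciferase reporter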
Shh pathway inh = Hedgehog pathway signaling inhibitors, primary screen, luminescence, Shh-LIGHT2 cells, Gli-luciferase; Shh-LIGHT2 Gli-luciferase reporter, 30 h; 22,000 tested, 2.1% active; inhibition, % (concentration not given with the values);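 active = mean inhibition across valid replicates above about 65%, limit read from the data; inconclusive = mean under the limit, yet half or more replicates past it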;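 also: pathway switched on by Shh-conditioned medium diluted 1 in 25 in low serum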
Active calls of the source: *; ? = inconclusive; / = no result given.

SMILES | NOMO-1 viab | MITF inhib | Shh pathway inh
Cc1cccc(-n2ncc3ccccc3c2=O)c1 | 0 | -39 | -61
C[C@H](CO)N1C[C@H](C)[C@H](CN(C)Cc2ccc(Oc3ccccc3)cc2)Oc2ccc(NC(=O)Cc3ccccc3)cc2C1=O | 69 | 25 | /
CC(C)NC(=O)Nc1ccc2c(c1)CC(=O)N([C@H](C)CO)C[C@@H](C)[C@@H](CN(C)S(=O)(=O)c1ccc(F)cc1)O2 | 3 | -3 | -3
C[C@H](CO)N1C[C@H](C)[C@H](CN(C)S(=O)(=O)c2ccc(Cl)cc2)Oc2c(NC(=O)Nc3ccc4c(c3)OCO4)cccc2C1=O | 3 | -13 | 110*
CCCC(O)/C(=C/C1=C(C(=O)CC(CC(=O)O)OC(N)=O)C(=O)c2cccc(O)c2C1=O)CC(C(=O)O)[N+](C)(C)C (stereo not given) | 108* | 12 | 44
O=C(COc1ccccc1Cl)Nc1ccccc1NC(=O)c1ccco1 | -5 | -43 | /
C[C@H]1CN([C@@H](C)CO)C(=O)Cc2cc(N(C)C)ccc2O[C@@H]1CN(C)S(=O)(=O)c1ccc(Cl)cc1 | 9 | 3 | /
COc1ccc(-c2nc3ccccc3s2)cc1NC(=O)COc1cc(C)ccc1C(C)C | 22 | 10 | /
CS(=O)(=O)N(CC(=O)Nc1ccc(F)c(F)c1)c1ccc(Cl)c(C(F)(F)F)c1 | 36 | 14 | /
O=C(COc1ccc(Cl)cc1Br)Nc1ccccc1C(=O)Nc1ccccc1 | 30 | 2 | /
Cc1ccc(OCC(=O)Nc2cccc(C(=O)O)c2)c(Br)c1 | 19 | 87* | /
O=C(Nc1cc(S(=O)(=O)c2ccccc2)cs1)c1ccc(Cl)cc1 | 92* | 45 | 4
Cc1cccc(OCC(=O)Nc2cccc(-c3nc4ccccc4[nH]3)c2)c1C | 62 | -51 | /
Cc1ccc(S(=O)(=O)Nc2cccc3c2O[C@H](CN(C)Cc2ccc(Cl)c(Cl)c2)[C@H](C)CN([C@@H](C)CO)C3=O)cc1 | 104* | 9 | 17
C[C@@H]1CN([C@@H](C)CO)C(=O)c2cc(NS(C)(=O)=O)ccc2O[C@H]1CN(C)Cc1ccc(C(=O)Nc2ccccc2N)cc1 | 27 | -9 | /
CC(=O)[C@@]1(O)CCC2C3CCC4=CC(=O)CC[C@]4(C)C3CC[C@@]21C (stereo not given in full) | 34 | 12 | 32
Cc1ccc(Nc2nc(Oc3ccc(=O)[nH]n3)nc(N3CCOCC3)n2)cc1 | 21 | -114 | /
Cc1nc2ccccc2nc1OCC(=O)c1ccc(Cl)cc1 | 30 | -3 | /
C[C@H](CO)N1C[C@H](C)[C@H](CN(C)Cc2ccccc2)Oc2ccc(NS(=O)(=O)c3ccc(F)cc3)cc2CC1=O | 52 | -24 | 11
C[C@@H]1CN([C@H](C)CO)C(=O)Cc2cc(NS(=O)(=O)c3ccc(Cl)cc3)ccc2O[C@H]1CN(C)Cc1ccc(C(=O)Nc2ccccc2N)cc1 | 62 | -6 | /
COc1ccc(C)cc1NC(=O)C1CCCN(S(=O)(=O)c2ccc(C)cc2)C1 (stereo not given) | 17 | 6 | /
O=C(/C=C/c1ccc(O)c(O)c1)OCCc1ccccc1 | 141* | -32 | 77*
O=C1C=CC(=C(c2ccc(O)cc2)c2ccc(O)cc2)C=C1 | 108* | 68 | 66*
COc1cccc(NC(=O)CN(C)S(=O)(=O)c2ccc3ccccc3c2)c1 | -13 | 2 | /
C[C@@H]1CN([C@H](C)CO)C(=O)c2cccc(NC(=O)c3ccc(-c4nccs4)cc3)c2O[C@H]1CN(C)Cc1ccc(C(=O)Nc2ccccc2N)cc1 | 128* | 23 | /
SMILES | NOMO-1 viab | MITF inhib | Shh pathway inh
C=CCN1CCc2c(cc(O)c(O)c2Br)[C@@H](c2ccccc2)C1 | 109* | 31 | 31
C[C@@H]1CN([C@@H](C)CO)C(=O)c2cccc(NC(=O)c3ccc(-c4nccs4)cc3)c2O[C@@H]1CN(C)Cc1ccc(C(F)(F)F)cc1 | 88* | 37 | 62
O=C(Nc1ccccc1[N+](=O)[O-])c1cccc(S(=O)(=O)Nc2ccc(Br)cc2)c1 | -7 | 22 | /
O=c1cc(CSc2cccc3cccnc23)c2ccc(O)cc2o1 | 110* | -18 | 7
C=C(CO)C(=O)O[C@H]1C[C@H]2C(=C)C[C@H](OC(=O)C(=C)CO)[C@H]3C(=C)C(=O)O[C@@H]3[C@H]2C1=C | 117* | 56 | -45
C[C@@H]1CN([C@H](C)CO)C(=O)c2cccc(NC(=O)Nc3ccc(F)cc3)c2O[C@H]1CN(C)Cc1ccc(Cl)c(Cl)c1 | 96* | 27 | -26
Cc1ccc(NC(=O)c2cccc(S(=O)(=O)Nc3cccc(C(=O)O)c3)c2)cc1 | -12 | 9 | /
C[C@@H]1CN([C@H](C)CO)C(=O)c2cccc(NS(=O)(=O)c3cccs3)c2O[C@@H]1CN(C)Cc1ccc(C(=O)Nc2ccccc2N)cc1 | 138* | 29 | /
C=C1C(=O)O[C@@H]2/C=C(/COC(C)=O)CC/C=C(/CO)CC[C@@H]12 | 117* | -31 | -2
Cc1noc(C)c1S(=O)(=O)Nc1ccc2c(c1)C(=O)N([C@@H](C)CO)C[C@@H](C)[C@H](CN(C)Cc1ccc(C(=O)Nc3ccccc3N)cc1)O2 | 12 | -16 | /
C=CCn1c(SCC(=O)c2ccccc2)nnc1-c1sc2nc(C)cc(C)c2c1N | 6 | 13 | 35
C[C@H]1CN([C@@H](C)CO)C(=O)Cc2cc(NC(=O)Nc3ccc4c(c3)OCO4)ccc2O[C@@H]1CN(C)CC1CCCCC1 | 92* | 23 | -43
Nc1c(Cl)cc(NC(=O)CCCC(=O)O)cc1Cl | -8 | -17 | /
COC(=O)c1c(NC(=O)c2ccc(N(C)S(=O)(=O)c3ccccc3)cc2)sc2c1CCCC2 | -1 | 2 | /
CCn1c(SCC(=O)Nc2ccc(Cl)cc2Cl)nnc1-c1ccccc1 | -15 | 6 | /
C[C@H](CO)N1C[C@H](C)[C@H](CN(C)Cc2ccncc2)Oc2c(NC(=O)Nc3ccc(C(F)(F)F)cc3)cccc2C1=O | 10 | -9 | -11
Cc1ccc(-c2nnc3c4ccccc4c(C)nn23)cc1S(=O)(=O)N(C)CCO | 44 | -127 | /
